Values joined by “and” are separate entries in the source; they are usually repeats but may differ in a detail not shown here. Equal entries are not always repeated. The whole screen tested about 5,500 compounds, of which about 2,000 (36%) were called active. Roughly 18% stayed inconclusive and do not appear here. No stated cut-off is given here; in the data, active means normalized growth mostly below about 0.91 (no sharp cut-off); inconclusive means no clear call, values can overlap the other calls; inactive means mostly above about 0.92. The list shows a part of the results.
Assay: chemical genetic growth profiling, strain panel (AID 1159580);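 further: tested at 20 µM; growth read once vehicle control cultures reached saturation at 30 °C; 1 = growth at the plate median or of vehicle wells; lower values mean less growth of the strain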
Settings: growth OD

Measured: normalized growth

CC1OC1P(=O)(O)O (stereo unspecified)
inactive: S. cerevisiae deletion strains, locus YKL009W, strain mrt4, active compounds read low 0.991 | S. cerevisiae deletion strains, locus YKL068W, active compounds read low 0.988 | S. cerevisiae deletion strains, locus YKL085W, strain MDH1 (second series), active compounds read low 0.978 | S. cerevisiae deletion strains, locus YKL085W, strain MDH1, active compounds read low 0.978 | S. cerevisiae deletion strains, locus YKL160W, strain elf1, active compounds read low 0.971 | S. cerevisiae deletion strains, locus YKL190W, strain CNB1, active compounds read low 1 | S. cerevisiae deletion strains, locus YKR001C, strain vps1, active compounds read low 0.992 | S. cerevisiae deletion strains, locus YKR026C, strain gcn3, active compounds read low 1 | S. cerevisiae deletion strains, locus YKR091W, strain srl3, active compounds read low 0.988 | S. cerevisiae deletion strains, locus YLL001W, strain dnm1, active compounds read low 0.982 | S. cerevisiae deletion strains, locus YLL026W, active compounds read low 0.985 | S. cerevisiae deletion strains, locus YLL041C, strain sdh2, active compounds read low 0.999 | S. cerevisiae deletion strains, locus YLR027C, strain aat2, active compounds read low 0.975 | S. cerevisiae deletion strains, locus YLR039C, strain RIC1, active compounds read low 0.991 | S. cerevisiae deletion strains, locus YLR058C, strain SHM2, active compounds read low 0.996 | S. cerevisiae deletion strains, locus YLR102C, strain apc9, active compounds read low 0.99 | S. cerevisiae deletion strains, locus YLR221C, strain rsa3, active compounds read low 0.974 | S. cerevisiae deletion strains, locus YLR258W, strain gsy2, active compounds read low 0.979 | S. cerevisiae deletion strains, locus YLR262C, strain YPT6 (second series), active compounds read low 0.987 | S. cerevisiae deletion strains, locus YLR262C, strain YPT6, active compounds read low 0.956 | S. cerevisiae deletion strains, locus YLR268W, strain sec22, active compounds read low 0.986 | S. cerevisiae deletion strains, locus YLR320W, strain mms22, active compounds read low 0.958 | S. cerevisiae deletion strains, locus YLR330W, strain CHS5, active compounds read low 0.992 | S. cerevisiae deletion strains, locus YLR342W, strain FKS1 (second series), active compounds read low 0.963 | S. cerevisiae deletion strains, locus YLR342W, strain FKS1, active compounds read low 0.983 | S. cerevisiae deletion strains, locus YLR357W, strain rsc2, active compounds read low 0.954 | S. cerevisiae deletion strains, locus YLR370C, strain arc18, active compounds read low 0.999 | S. cerevisiae deletion strains, locus YLR371W, strain rom2, active compounds read low 0.977 | S. cerevisiae deletion strains, locus YLR384C, strain iki3, active compounds read low 0.995 | S. cerevisiae deletion strains, locus YLR418C, strain cdc73, active compounds read low 0.963 | S. cerevisiae deletion strains, locus YML016C, strain PPZ1, active compounds read low 0.99 | S. cerevisiae deletion strains, locus YML032C, strain rad52, active compounds read low 0.997 | S. cerevisiae deletion strains, locus YML120C, strain ndi1, active compounds read low 0.998 | S. cerevisiae deletion strains, locus YML124C, strain tub3, active compounds read low 0.992 | S. cerevisiae deletion strains, locus YMR058W, strain fet3, active compounds read low 0.998 | S. cerevisiae deletion strains, locus YMR078C, strain ctf18, active compounds read low 0.982 | S. cerevisiae deletion strains, locus YMR125W, strain sto1, active compounds read low 1.01 | S. cerevisiae deletion strains, locus YMR129W, active compounds read low 1.01 | S. cerevisiae deletion strains, locus YMR205C, strain PFK2, active compounds read low 0.962 | S. cerevisiae deletion strains, locus YMR223W, strain ubp8, active compounds read low 0.971 | S. cerevisiae deletion strains, locus YMR231W, strain pep5, active compounds read low 0.991 | S. cerevisiae deletion strains, locus YMR263W, strain SAP30, active compounds read low 1.01 and 1 | S. cerevisiae deletion strains, locus YMR307W, strain GAS1, active compounds read low 0.94 | S. cerevisiae deletion strains, locus YNL067W, strain RPL9B, active compounds read low 1.03 | S. cerevisiae deletion strains, locus YNL071W, strain lat1, active compounds read low 1 | S. cerevisiae deletion strains, locus YNL128W, strain TEP1, active compounds read low 0.986 | S. cerevisiae deletion strains, locus YNL153C, strain GIM3, active compounds read low 1.15 | S. cerevisiae deletion strains, locus YNL175C, strain NOP13, active compounds read low 0.984 | S. cerevisiae deletion strains, locus YNL197C, strain WHI3, active compounds read low 0.988 | S. cerevisiae deletion strains, locus YNL209W, strain ssb2, active compounds read low 0.981 | S. cerevisiae deletion strains, locus YNL224C, strain SQS1, active compounds read low 0.983 | S. cerevisiae deletion strains, locus YNL233W, strain BNI4, active compounds read low 1 | S. cerevisiae deletion strains, locus YNL248C, strain rpa49, active compounds read low 1.03 | S. cerevisiae deletion strains, locus YNL250W, strain rad50, active compounds read low 0.952 | S. cerevisiae deletion strains, locus YNL271C, strain bni1, active compounds read low 0.993 | S. cerevisiae deletion strains, locus YNL298W, strain CLA4, active compounds read low 0.994 | S. cerevisiae deletion strains, locus YNL307C, strain MCK1, active compounds read low 0.98 | S. cerevisiae deletion strains, locus YNL322C, strain KRE1 (second series), active compounds read low 0.967 | S. cerevisiae deletion strains, locus YNL322C, strain KRE1, active compounds read low 0.996 and 0.98 | S. cerevisiae deletion strains, locus YNR049C, strain mso1, active compounds read low 1 | S. cerevisiae deletion strains, locus YNR052C, strain pop2, active compounds read low 0.978 | S. cerevisiae deletion strains, locus YOL006C, strain TOP1, active compounds read low 1.02 | S. cerevisiae deletion strains, locus YOL012C, strain htz1 1.02 | S. cerevisiae deletion strains, locus YOL147C, strain pex11, active compounds read low 0.98 | S. cerevisiae deletion strains, locus YOR001W, strain rrp6, active compounds read low 0.971 | S. cerevisiae deletion strains, locus YOR061W, strain CKA2, active compounds read low 0.987 | S. cerevisiae deletion strains, locus YOR069W, strain VPS5, active compounds read low 0.992 | S. cerevisiae deletion strains, locus YOR070C, strain gyp1, active compounds read low 0.981 | S. cerevisiae deletion strains, locus YOR080W, strain dia2, active compounds read low 1 | S. cerevisiae deletion strains, locus YOR083W, strain WHI5 (second series), active compounds read low 0.997 | S. cerevisiae deletion strains, locus YOR083W, strain WHI5, active compounds read low 0.95 | S. cerevisiae deletion strains, locus YOR106W, strain vam3, active compounds read low 0.986 | S. cerevisiae deletion strains, locus YOR136W, strain idh2, active compounds read low 0.994 | S. cerevisiae deletion strains, locus YOR144C, strain elg1, active compounds read low 0.989 | S. cerevisiae deletion strains, locus YOR184W, strain ser1, active compounds read low 0.972 | S. cerevisiae deletion strains, locus YOR265W, strain rbl2, active compounds read low 0.977 | S. cerevisiae deletion strains, locus YOR270C, strain vph1, active compounds read low 1.07 | S. cerevisiae deletion strains, locus YOR290C, strain snf2, active compounds read low 0.992 | S. cerevisiae deletion strains, locus YOR316C, strain cot1, active compounds read low 0.993 | S. cerevisiae deletion strains, locus YPL051W, strain arl3, active compounds read low 0.977 | S. cerevisiae deletion strains, locus YPL055C, strain LGE1, active compounds read low 1.06 | S. cerevisiae deletion strains, locus YPL078C, strain atp4, active compounds read low 0.993 | S. cerevisiae deletion strains, locus YPL106C, strain sse1, active compounds read low 0.959 | S. cerevisiae deletion strains, locus YPL240C, strain hsp82, active compounds read low 0.997 | S. cerevisiae deletion strains, locus YPL241C, strain CIN2, active compounds read low 0.996 | S. cerevisiae deletion strains, locus YPR119W, strain clb2, active compounds read low 0.99 | S. cerevisiae deletion strains, locus YPR141C, strain kar3, active compounds read low 0.985 | S. cerevisiae deletion strains, locus YPR163C, strain tif3, active compounds read low 0.979 | S. cerevisiae deletion strains, locus YPR167C, strain met16, active compounds read low 0.987 | S. cerevisiae deletion strains, strain wtn01, active compounds read low 0.967 | S. cerevisiae strains, strain wild type, active compounds read low 1
